Screening data as filed in PubChem BioAssay.
CYP2C19 activ: increases human CYP2C19 enzyme activity. recombinant CYP2C19, luciferin-H EGE luminescence; hits give high values; 0 = fully inhibited enzyme, 1 = untreated enzyme. activation factor at 5 µM. 96,000 tested, under 10 active. AID 1025;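 active = activation factor of at least 2 at 5 µM in the primary screen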;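 also: 0 = wells with 2.5 mM tranylcypromine and 1 = vehicle-only wells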
CYP2C9 inh: human CYP2C9 inhibition; P11712; CYP2C9 Supersomes, luciferin-H conversion, luminescence; 20% of 96,000 active; inhibition, % at 5 µM;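 active = blocking of liver enzyme CYP2C9 beyond about 50% at 5 µM, limit read from the data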
Target sequence (P11712 whole entry, looked up): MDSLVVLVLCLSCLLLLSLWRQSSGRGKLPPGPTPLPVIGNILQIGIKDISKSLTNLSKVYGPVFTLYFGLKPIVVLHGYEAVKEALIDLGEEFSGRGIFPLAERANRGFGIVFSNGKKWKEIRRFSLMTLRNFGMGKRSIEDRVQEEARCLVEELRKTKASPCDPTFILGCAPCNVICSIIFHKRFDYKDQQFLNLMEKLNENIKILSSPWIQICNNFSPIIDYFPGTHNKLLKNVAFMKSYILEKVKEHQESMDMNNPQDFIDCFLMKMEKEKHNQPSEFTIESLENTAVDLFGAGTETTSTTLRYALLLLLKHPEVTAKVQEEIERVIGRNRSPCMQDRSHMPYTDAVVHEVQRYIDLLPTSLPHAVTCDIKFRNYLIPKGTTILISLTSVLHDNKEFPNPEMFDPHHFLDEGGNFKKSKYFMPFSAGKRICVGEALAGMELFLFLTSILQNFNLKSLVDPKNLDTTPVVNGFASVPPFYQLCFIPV
Cav32 inh: inhibitors of human Cav3.2 T-type calcium channel. Cav3.2-expressing cells, Fluo-4 calcium fluorescence FDSS; hits give low values. B-score at 10 µM. 4% of 100,000 active. AID 449739;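 active = single-dose well whose peak fluorescence ratio is a statistical outlier from its plate by either plate-standardised score or position-corrected B-score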
CYP2C19 inhib: inhibitors of human CYP2C19; inhibition, % at 5 µM; CYP2C19 Supersomes, luciferin-H EGE luminescence, 30 min; P33261; 21% of 96,000 active;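 active = CYP2C19 inhibition above a set limit at 5 µM in the primary screen, cut at about 50% in these data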;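 also: plate controls were negative control wells for no effect and 2.5 mM tranylcypromine positive control for full effect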
CYP2C9 activ: CYP2C9 (human) activation | recombinant CYP2C9, luciferin-H conversion, luminescence; hits give high values; factor 1 = untreated enzyme, 0 = blocked | AID 1024 | activation factor at 5 µM | 1.4% of 96,000 active | P11712;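 active = activation factor of 2 or more for CYP2C9 at a 5 µM dose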;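 also: 0 = sulfaphenazole-blocked wells and 1 = vehicle-only wells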
* = called active by the depositor; . = not tested or not shown. Only some compounds are listed: those with a hit (about 27% of all), similar ones and a draw of the others.

SMILES | CYP2C19 activ | CYP2C9 inh | Cav32 inh | CYP2C19 inhib | CYP2C9 activ
Cc1ccc(S(=O)(=O)Oc2ccc(C3C4=C(CCCC4=O)OC4=C3C(=O)CCC4)cc2)cc1 | 1 | -2.3 | -0.0443 | 0.8 | 1
O=C(/C=C(\O)c1ccc(Cl)cc1)C(=O)NNC(=O)C(O)(c1ccccc1)c1ccccc1 | 1.1 | 9.2 | -8.63* | -7.3 | 0.9
C(=N\N(c1ccccc1)c1ccccc1)/c1ccc2c(c1)OCO2 | 0.9 | 55.6* | -1.4 | 12.0 | 0.4
Cc1cc(Br)ccc1SCC(=O)OCC(=O)N1CCN(C(=O)c2ccco2)CC1 | 0.3 | 61.3* | 0.085 | 66.3* | 0.4
CC(NC(=O)Cn1nc(C(=O)O)c2ccccc2c1=O)c1ccccc1 (centres undefined) | . | . | -0.0245 | . | .
CC(C)NC(=O)C1CCCN(S(=O)(=O)c2cccs2)C1 (centres undefined) | 0.4 | 1.7 | 0.145 | 58.0* | 1
Cn1c(SCC(=O)NC(c2ccccc2)c2ccccc2)nnc1-c1cccs1 | 0.6 | 45.9 | -0.107 | 37.4 | 0.5
CC(NC(=O)Cc1ccc(F)cc1)C(c1cccs1)N1CCN(C)CC1 (centres undefined) | . | . | 1.22 | . | .
COC(=O)Cc1c(C)nc2nc(-c3ccco3)[nH]n2c1=O | . | . | -0.0326 | . | .
CC(C)N(CCNS(=O)(=O)c1ccc(Cl)cc1)C(C)C | 0.6 | 53.8* | 0.0442 | 42.8 | 0.5
CCOC(=O)CSc1nc2c(sc(=S)n2Cc2ccco2)c(=O)n1-c1ccccc1 | 0.4 | 68.8* | -3.87* | 59.7* | 0.3
CC(=O)OCCCN1c2ccccc2Nc2nnc(-c3ccccc3)cc21 | 0.4 | . | -2.49 | 61.3* | .
O=S(=O)(c1ccc(F)cc1)N1CN(Cc2ccco2)c2nc3ccccc3nc21 | 0.2 | 59.9* | -2.12 | 82.2* | 0.4
CN(C)c1ccc(N2[C@@H](CC(=O)O)c3cc(C(F)(F)F)ccc3S2(=O)=O)cc1 | . | . | 1.04 | . | .
FC(F)(F)C(F)(F)C(F)(F)c1nnc2ccc(N3CCOCC3)nn12 | 0.2 | 76.5* | 0.0375 | 76.3* | 0.2
O=C(NCc1ccc(C(F)(F)F)cc1)C1CC(c2cccc(F)c2)=NO1 (centres undefined) | . | . | -2.72* | . | .
Cc1cc(C(=O)CN2C(=O)NC3(CCCc4ccccc43)C2=O)c(C)n1C (centres undefined) | 0.7 | 72.5* | 0.199 | 31.6 | 0.3
O/N=C1/CCCSc2ccccc21 | 1.1 | -2.2 | 0.238 | -7.8 | 1
COc1ccc(C)cc1S(=O)(=O)N(C)CC(=O)N1CCCCCC1 | 0.5 | 47.0 | 0.226 | 49.4 | 0.5
CC(=O)Nc1sc2c(c1C(N)=O)CCC2 | . | . | 0.000443 | . | .
NC(=O)CN1CCOCCOCCN(CC(N)=O)CCOCC1 | 1.3 | 55.3* | 1.02 | -27.0 | 0.4
O=C(O)CCC(=O)c1ccc2c(c1)OCCO2 | 1.2 | -6.6 | 2.33 | -15.4 | 1.1
CC(C)(C)NC(=O)C(=O)NNC(=O)c1ccccc1 | 1.1 | 15.1 | . | -6.5 | 0.8
CS(=O)(=O)N(CC(=O)N1CCCCCC1)c1cccc(Br)c1 | 0.2 | 40.7 | 1.2 | 76.6* | 0.6
N#Cc1ccc(Oc2cccnc2)cc1C#N | 0.7 | 1.8 | -0.958 | 29.6 | 1
SMILES | CYP2C19 activ | CYP2C9 inh | Cav32 inh | CYP2C19 inhib | CYP2C9 activ
CCOc1ccc2[nH]c(=O)c(CN(Cc3cccs3)Cc3nnnn3C(C)(C)CC)cc2c1 | 0.6 | 36.6 | -1.2 | 40.0 | 0.6
O=C(N1CCCC1)n1c(Cc2ccccc2)nc2ccccc21 | 0.8 | -11.4 | -0.0423 | 18.5 | 1.1
COC(=O)Cc1c[nH]c2cccc(OCC(O)CN(Cc3ccccc3)C(C)C)c12 (centres undefined) | . | . | -1.24 | . | .
CCOc1ccc(-c2n[nH]c(C)c2Oc2ccccc2OC)c(O)c1 | 0 | 89.3* | -2.08 | 98.8* | 0.1
CCn1c2ccccc2c2cc(NS(=O)(=O)c3ccccc3C)ccc21 | 0.3 | 81.2* | . | 65.8* | 0.2
CCOC(=O)CSc1cc(CSc2ccccc2)nc(-c2ccccc2)n1 | 0.4 | 29.7 | -1.07 | 57.1* | 0.7
Cc1ccc(S(=O)(=O)N2CCOCC2)cc1C(=O)NCc1cn2ccsc2n1 | 1 | -2.4 | -0.203 | -2.4 | 1
COc1ccc(OC)c(-n2nnnc2SCC(=O)Nc2nc(C)c(C)s2)c1 | 0.7 | 7.0 | -0.791 | 30.7 | 0.9
